SMILES strings stand for the structures. About 83,000 compounds went through this panel and 20% of them were active in at least one assay; those are over-represented in the sample as a whole.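 Cells were grown in 96-well plates and exposed to the test compound at a single concentration for 48 hours; results are reported as percent growth, with values below 10 considered active.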 Unmarked numbers belong to inactive results. Activity calls are given as the source filed them.

Seven compounds from PubChem BioAssay (NCI) can be followed below.

What all share (test): NCI-60 one-dose screen, 48 h (100 = growth as untreated, 0 = no growth, -100 = all killed)
Details in all cases: 10 µM unless noted

The subject of assay [1] is HT29 colon.
The test system of assay [2] is SNB-75 CNS.
Assay [3] concerns U251 CNS.
Assay [4] relates to PC-3 prostate.
For assay [5], the system named is SK-MEL-5 melanoma.
For assay [6], the system named is UACC-62 melanoma.
For assay [7], the system named is LOX IMVI melanoma.
In assay [8] the test system is SK-MEL-28 melanoma.
The subject of assay [9] is SK-MEL-2 melanoma.
For assay [10], the system named is EKVX NSCLC.
For assay [11], the system named is SN12C renal.
In assay [12] the test system is UO-31 renal.
Assay [13] relates to TK-10 renal.
The subject of assay [14] is ACHN renal.
Assay [15] has as its system CAKI-1 renal.
For assay [16], the system named is A498 renal.
Assay [17] has as its system CCRF-CEM leukemia.
The test system of assay [18] is MOLT-4 leukemia.
Assay [19] deals with SNB-19 CNS.

On to `CNC(=O)c1c(NC(=O)c2ccc(C(F)(F)F)cc2)sc2c1CCC(=O)C2`, for which the growth was 5.12% (active) in assay [1]; -17.4% (active) in assay [2]; -12.8% (active) in [3]; -30.9% (active) in [4]; -71.6% (active) in assay [5]; -29.1% (active) in [6]. For the same compound, the growth is 1.51% (active) in [7]; 4.24% (active) in [8]; -12.1% (active) in [9]; 9.76% (active) in [10]; 5.31% (active) in assay [11]; -94.3% (active) in assay [12]. For the same compound, the growth is 34.2% in [13]; -20.3% (active) in assay [14]; -32.9% (active) in assay [15]; -12.5% (active) in assay [16]; -5.31% (active) in assay [17]; 2.28% (active) in assay [18].

Regarding `CCCCCC(=O)OCC(=O)O[C@@H]1C[C@]2(C(C)C)O[C@@]1(C)[C@@H]1CC[C@@H](C)[C@H]1[C@@H]2OC(=O)/C=C/c1ccccc1`, the growth was 56.1% in assay [1]; 89% in assay [2]; 87% in [19]; 65.9% in assay [3]; 55.5% in assay [4]; 95.7% in assay [5]. The growth in assay [6] was 62.1%; in [7], 68.6%; in [8] it was 101%; in assay [9] it was 94%; in assay [10], 73.8%; in [11] it was 19.7%. Further, the growth in assay [12] is -80.3% (active); in assay [13], 134%; in assay [14], -24.2% (active); in assay [15], -4.76% (active); in assay [17] it was 59.7%; in assay [18], 72.1%.

In the case of `N#CC1=C(c2ccc(Cl)cc2)Nc2c(c(-c3ccc(Cl)cc3)nn2-c2ccccc2)C12C(=O)Nc1ccc(Cl)cc12` (stereo unspecified), the growth in assay [1] was 32.4%; in assay [2], 19%; in assay [19], 24.4%; in assay [3] it was 25.3%; in assay [4], 21.5%; in [5], 78.7%. The growth in assay [6] is 54.6%; in assay [7], 41.5%; in [8], 79.6%; in assay [9], 74.9%; in assay [10], 38.8%; in assay [11], 56.5%. For the same compound, the growth in [12] was 23.5%; in assay [13], 44.9%; in assay [14] it was 34.6%; in assay [15], 35.8%; in [16] it was 51.6%; in assay [17], 35.9%. Also, the growth in assay [18] was 35.1%.

With `CCN(CC)CCSc1nc(-c2ccccc2)c(C#N)c(=O)[nH]1`, the growth in assay [1] is 142%; in assay [2], 129%; in assay [19], 101%; in assay [3], 105%; in assay [4], 116%; in [5], 85.1%. Further, the growth in assay [6] was 108%; in assay [7], 99.9%; in assay [8], 110%; in assay [9], 97%; in assay [10], 91.8%; in assay [11] it was 116%. Moreover, the growth was 110% in [12]; 128% in assay [13]; 112% in assay [14]; 99.8% in [15]; 208% in assay [16]; 150% in assay [17]. The growth in assay [18] was 105%.

`Cc1ccc(Sc2nnc(/N=C3\C(=O)Nc4ccccc43)s2)cc1`: the growth in assay [1] is 111%; in assay [2] it was 87.5%; in [19] it was 101%; in assay [3], 97.4%; in [4], 99.7%; in assay [5] it was 107%. Also, the growth in [6] was 103%; in assay [7], 97.8%; in [8] it was 105%; in [9] it was 105%; in assay [10] it was 102%; in assay [11], 97.5%. Moreover, the growth in [12] was 90.5%; in [13] it was 104%; in [14], 96.6%; in [15], 85.6%; in assay [16] it was 93.6%; in [17] it was 93.4%. The growth in assay [18] was 100%.

In the case of `Nc1c(C(=O)Nc2ccccc2Cl)sc2nc3c(cc12)C(O)CCC3` (stereo unspecified), the growth in assay [1] was 6.13% (active); in [2], 22.9%; in [19], 41.6%; in assay [3] it was 29.4%; in assay [4], 36.8%; in assay [5], 21.4%. The growth is 47.9% in assay [6]; 45.5% in assay [7]; 79.2% in assay [8]; 36.5% in [9]; 40.7% in assay [10]; 59.7% in [11]. In addition, the growth was 56.9% in [12]; 45.8% in assay [13]; 57.1% in assay [14]; 49.6% in assay [15]; 18% in assay [16]; 17.7% in assay [17]. Further, the growth in assay [18] is 38.9%.

With `C#CCOc1cccc(Nc2ncnc3c(NC(=O)C=C)cccc23)c1`, the growth in assay [1] was 5.3% (active); in assay [2] it was 23%; in assay [19], 28.1%; in assay [3], 24.7%; in assay [4], 23.8%; in assay [5], 8.31% (active). Besides, the growth in [6] was 17.4%; in assay [7], 8% (active); in assay [8] it was 52.1%; in [9] it was 8.09% (active); in [10], 55.7%; in [11], 0.801% (active). The growth in assay [12] was 25.8%; in assay [13], -6.1% (active); in assay [14] it was 23.8%; in assay [15], 25.7%; in assay [16], 32%; in assay [17] it was 2.68% (active). Also, the growth in assay [18] was 4.11% (active).
